Screening data: PubChem BioAssay, Broad Institute
The list is not random: actives were taken first. Their share in the collection is about 6.7%.
C diff growth – blocks growth of Clostridium difficile. Clostridium difficile clinical isolate growth, OD600, 24 h; hits give low values. AID 1259249. actives 0.25% (n = 86,000). growth activity, negative = inhibition, % at 16 µg/mL (by protocol);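 active = mean growth activity at or below -80% and every replicate also at or below -80%; inconclusive = mean at or below -80% but some replicate above -80%; inactive = mean growth activity above -80%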;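 note: 0% = DMSO wells and -100% = levofloxacin 16 µg/mL wells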
Pf Dd2 growth – P. falciparum Dd2 growth inhibition | SYBR Green, 72 h; hits give low values | activity change, % at 10 µM | actives 2.3% (n = 94,000) | AID 1159554; in the data active = activity change below about -80%; inconclusive = no clear call, values can overlap the other calls
T cruzi growth-1 – blocks T. cruzi growth in NIH3T3 culture. T. cruzi beta-gal in NIH3T3, GalScreen luminescence, 90 h. inhibition, % at 8.34 µM. actives 5.9% (n = 77,000). AID 624255;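 active = mean inhibition above about 93%, with at least 55% of replicates each passing it, limit read from the data, passing the limit was not always enough; inconclusive = only one of those two conditions holds; inactive = neither condition holds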
T cruzi growth-2 – blocks T. cruzi growth in NIH3T3 host cells. inhibition, % at 8.35 µM. actives 72% (n = 5,600). T. cruzi beta-gal in NIH3T3, GalScreen luminescence, 90 h. shares compounds with T cruzi growth-1;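 active = mean replicate inhibition above about 95% and at least 55% of replicates individually reaching it, limit read from the data; inconclusive = only one of the two criteria is met; inactive = neither criterion is met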
T cruzi growth-3 – inhibitors of T. cruzi proliferation; AID 651740; T. cruzi beta-gal in NIH3T3, GalScreen luminescence, 90 h; inhibition, % at 2.09 µM; shares compounds with T cruzi growth-1; actives 21% (n = 5,600);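 active = mean inhibition above about 95%, with at least 55% of replicates also reaching it, limit read from the data; inconclusive = meets just one of the two conditions; inactive = meets neither condition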;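 note: plate controls were neutral control median for no effect and positive control median for full effect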
3T3 cytotox – kills mouse NIH/3T3 fibroblasts; shares compounds with T cruzi growth-1; NIH/3T3 viability, CellTiter-Glo ATP luminescence, 90 h; cytotoxicity (signal decrease), % at 8.35 µM; actives 14% (n = 5,600);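 active = mean signal decrease across replicates above about 35% based on untreated-well scatter, with enough replicates individually passing, limit read from the data; inconclusive = no rule stated though some were filed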;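 note: 0% = median of neutral control wells and 100% = median of positive control wells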
NIH3T3 tox 2 – kills mouse NIH/3T3 fibroblasts; shares compounds with T cruzi growth-1; NIH/3T3 viability, CellTiter-Glo ATP luminescence, 90 h; inhibition, % at 24.9 µM; actives 56% (n = 5,600); AID 651744;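 active = mean loss of cell viability signal at or above a set limit, and enough replicates individually reaching it; inconclusive = meets only the mean limit or only the replicate share; inactive = meets neither condition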;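 note: 0% = median of neutral control wells and 100% = median of positive control wells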
* = called active by the depositor; ! = not confirmed by another sample.

What do the screens show for `C[C@@H]1CN([C@H](C)CO)C(=O)c2cc(NC(=O)Nc3ccc(F)cc3)ccc2O[C@@H](C)CCCCO[C@H]1CN(C)C(=O)Nc1ccccc1`?
Pf Dd2 growth: -7; T cruzi growth-1: 48

How did COc1ccc(-c2ccc([C@H]3[C@@H](C#N)N(C(=O)C4CC4)[C@@H]3CO)cc2)cc1 do in these assays?
C diff growth: -2; Pf Dd2 growth: -33; T cruzi growth-1: 106*; T cruzi growth-2: 61; T cruzi growth-3: 56; 3T3 cytotox: -7; NIH3T3 tox 2: 37*

Results for C[C@H](CO)N1C[C@H](C)[C@H](CN(C)CC2CC2)OCCCC[C@H](C)Oc2ccc(NC(=O)Nc3ccc(F)cc3)cc2C1=O ?
Pf Dd2 growth: -76; T cruzi growth-1: 85

Results for C[C@H]1CCCCO[C@@H](CN(C)C(=O)Nc2ccc(C(F)(F)F)cc2)[C@@H](C)CN([C@@H](C)CO)C(=O)c2cc(NS(=O)(=O)c3ccccc3)ccc2O1 ?
C diff growth: 2; Pf Dd2 growth: -51; T cruzi growth-1: inconclusive; T cruzi growth-2: inconclusive; T cruzi growth-3: 107*; 3T3 cytotox: -10; NIH3T3 tox 2: 18

How did COCC(=O)Nc1ccc2c(c1)C(=O)N(C)C[C@@H](OC)[C@@H](C)CN(C(=O)c1ccccc1F)[C@H](C)CO2 do in these assays?
Pf Dd2 growth: -46; T cruzi growth-1: -32

How did C[C@H](CO)N1C[C@H](C)[C@@H](CN(C)Cc2ccc(C(=O)Nc3ccccc3N)cc2)Oc2c(NC(=O)C3CCOCC3)cccc2C1=O do in these assays?
C diff growth: 2; Pf Dd2 growth: -48; T cruzi growth-1: 99*; T cruzi growth-2: 102*; T cruzi growth-3: 87; 3T3 cytotox: 3; NIH3T3 tox 2: 4

What do the screens show for `CN(C)C(=O)c1ccc(-c2ccc3c(c2)[C@@H]2[C@@H](CCN2Cc2ccc4c(c2)OCO4)[C@H](CO)N3)cc1`?
C diff growth: 4; Pf Dd2 growth: -54; T cruzi growth-1: 40

How did C[C@@H]1CN([C@H](C)CO)C(=O)c2c(c3ccccc3n2C)-c2ccccc2CO[C@@H]1CN(C)Cc1ccc(C(F)(F)F)cc1 do in these assays?
C diff growth: 15; Pf Dd2 growth: -62

What do the screens show for `O=C(NC1CCCCC1)N[C@@H]1C=C[C@H](CC(=O)N2CCOCC2)O[C@@H]1CO`?
C diff growth: 1; Pf Dd2 growth: 15; T cruzi growth-1: -34

What do the screens show for `Cc1noc(C)c1S(=O)(=O)Nc1ccc2c(c1)C(=O)N([C@H](C)CO)C[C@@H](C)[C@H](CN(C)Cc1ccc(C(=O)O)cc1)OCCCC[C@@H](C)O2`?
C diff growth: 5; Pf Dd2 growth: 20; T cruzi growth-1: 43

Results for Cc1ccc(S(=O)(=O)N(C)C[C@H]2Oc3cc(C#CC4CCCC4)ccc3S(=O)(=O)N([C@H](C)CO)C[C@H]2C)cc1 ?
C diff growth: 13; Pf Dd2 growth: -48; T cruzi growth-1: 126*; T cruzi growth-2: 97*!; T cruzi growth-3: 117*; 3T3 cytotox: 21; NIH3T3 tox 2: 38*!

How did Cc1ccccc1-c1ccc([C@@H]2[C@H]3CN(S(=O)(=O)c4cn(C)cn4)CCCCN3[C@H]2CO)cc1 do in these assays?
C diff growth: -6; Pf Dd2 growth: -21; T cruzi growth-1: 126*; T cruzi growth-2: 51; T cruzi growth-3: 27; 3T3 cytotox: 1; NIH3T3 tox 2: 26*

How did CN1c2ccc(-c3cccc(C#N)c3)cc2[C@H]2[C@H](CCN2C(=O)CN2CCOCC2)[C@H]1CO do in these assays?
C diff growth: -9; Pf Dd2 growth: -26; T cruzi growth-1: inconclusive; T cruzi growth-2: 108*; T cruzi growth-3: 9; 3T3 cytotox: 2; NIH3T3 tox 2: 16

How did C[C@@H]1CCCCO[C@H](CN(C)Cc2ccccc2)[C@@H](C)CN([C@@H](C)CO)C(=O)c2cc(NS(=O)(=O)c3ccccc3)ccc2O1 do in these assays?
Pf Dd2 growth: -41; T cruzi growth-1: -68

What do the screens show for `C[C@H]1CN([C@@H](C)CO)C(=O)c2cccc(NC(=O)Nc3ccc(F)cc3)c2O[C@@H]1CN(C)C`?
C diff growth: 6; Pf Dd2 growth: -2

How did CC(=O)N(C)C[C@H]1[C@@H](c2ccc(-c3ccc(C#N)cc3)cc2)[C@@H](CO)N1C(C)=O do in these assays?
C diff growth: -3; Pf Dd2 growth: 10

How did C[C@@H]1CN([C@@H](C)CO)C(=O)c2cc(NC(=O)Nc3ccc(C(F)(F)F)cc3)ccc2O[C@H]1CN(C)S(=O)(=O)c1cccs1 do in these assays?
C diff growth: 1; Pf Dd2 growth: -8; T cruzi growth-1: inconclusive; T cruzi growth-2: 80; T cruzi growth-3: 48; 3T3 cytotox: inconclusive; NIH3T3 tox 2: 57*

How did C[C@H]1CCCCO[C@H](CN(C)C(=O)Nc2ccc(C(F)(F)F)cc2)[C@@H](C)CN([C@@H](C)CO)C(=O)c2cc(NC(=O)Nc3cccc4ccccc34)ccc2O1 do in these assays?
C diff growth: -19; Pf Dd2 growth: -83*; T cruzi growth-1: 103*; T cruzi growth-2: 109*; T cruzi growth-3: 109*; 3T3 cytotox: 14; NIH3T3 tox 2: 24

How did C[C@H]1CN([C@@H](C)CO)C(=O)CCCn2cc(nn2)CO[C@@H]1CN(C)C(=O)c1ccc(N2CCN(C)CC2)cc1 do in these assays?
C diff growth: -6; Pf Dd2 growth: -1; T cruzi growth-1: -20

How did O=C(c1ccc(F)cc1)N1CCCCN2[C@H](CO)[C@@H](c3ccc(C#CC4(O)CCCC4)cc3)[C@@H]2C1 do in these assays?
C diff growth: 0; Pf Dd2 growth: -4; T cruzi growth-1: 78

What do the screens show for `C[C@@H]1CCCCO[C@@H](CN(C)S(=O)(=O)c2ccccc2)[C@H](C)CN([C@@H](C)CO)C(=O)c2cc(NC(=O)Nc3ccccc3)ccc2O1`?
Pf Dd2 growth: -28; T cruzi growth-1: 20

Results for C[C@@H]1CN([C@H](C)CO)S(=O)(=O)c2ccc(C#C[C@@H](C)O)cc2O[C@@H]1CN(C)Cc1ccncc1 ?
C diff growth: -4; Pf Dd2 growth: -35; T cruzi growth-1: 75

Results for CC(C)CC#Cc1ccc([C@@H]2[C@H](CO)N3CCCCN(C(=O)NC4CCCC4)C[C@@H]23)cc1 ?
C diff growth: 19; Pf Dd2 growth: -36; T cruzi growth-1: 31

What do the screens show for `COc1ccc2c3c([nH]c2c1)[C@@H](CO)N(C(=O)c1ccc(F)cc1)CC31CN(C(=O)Nc2ccc(F)cc2)C1`?
Pf Dd2 growth: 37
